A short description of experiment [1]: qHTS assay to identify small molecule antagonists of the estrogen related receptor (ERR) signaling pathway from Tox21 library - cell viability counter screen (AID 1224834). Also: nearly all actives have a fitted effect of over 30% in size. Also: potency is read from the fitted curve at half-maximal effect. Summed up:
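ERR reporter cells were plated 6 h before compound addition, then exposed to test compounds in DMSO for 17.5 h at 37 C. Viability was read as CellTiter-Fluor fluorescence after a 30-minute incubation at 37 C.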

Experiment [2] addresses Luciferin 4-monooxygenase (Photinus pyralis) (UniProt P08659). The experiment can be described thus: qHTS assay to identify small molecule inhibitors of firefly luciferase (AID 1224835). Also: nearly all actives have a fitted effect of over 25% in size. Also: potency is read from the fitted curve at half-maximal effect. In outline: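 Inhibition of purified Photinus luciferase is measured by luminescence. Substrate levels (D-luciferin, ATP) sit at their KM values. Each compound is tested in a concentration series.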

Experiment [3] can be described thus: qHTS assay to identify small molecule agonists of the constitutive androstane receptor (CAR) signaling pathway - cell viability counter screen (AID 1224836). Also: nearly all actives have a fitted effect of over 45% in size. Also: potency is read from the fitted curve at half-maximal effect. Summed up: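 23 h treatment, 37 C, 5% CO2. Cell line: HepG2 stably expressing hCAR with a CYP2B6-2.2kb construct. Co-treatment: PK11195, 0.75 uM final. Read-out: CellTiter-Fluor fluorescence intensity.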

The nature of experiment [4]: qHTS assay to identify small molecule antagonists of the constitutive androstane receptor (CAR) signaling pathway - cell viability counter screen (AID 1224837). Also: nearly all actives have a fitted effect of over 45% in size. Also: potency is read from the fitted curve at half-maximal effect. Summed up:
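HepG2 cells stably expressing hCAR and a CYP2B6-2.2kb reporter were plated and pre-incubated 4 hr at 37 C/5% CO2, then given compounds at 15 concentrations plus 50 nM CITCO (final). After 23 hr, viability was read by CellTiter-Fluor fluorescence.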

Experiment [5] has as its target Nuclear receptor subfamily 1 group I member 3 (Homo sapiens) (UniProt Q14994). Put plainly: qHTS assay to identify small molecule antagonists of the constitutive androstane receptor (CAR) signaling pathway (AID 1224838). Also: nearly all actives have a fitted effect of over 40% in size. Also: potency is read from the fitted curve at half-maximal effect. In outline: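 HepG2 cells stably co-transfected with hCAR and a CYP2B6-2.2kb luciferase reporter were seeded 4 h before compound addition at 15 concentrations. Cells were stimulated with 50 nM CITCO (final) for 24 h at 37 C; luciferase luminescence was then read.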

Experiment [6] has the same target. The experiment can be described thus: qHTS assay to identify small molecule agonists of the constitutive androstane receptor (CAR) signaling pathway (AID 1224839). Also: series mostly up to about 92 µM; nearly all actives have a fitted effect of over 15% in size. In outline:
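Compounds tested at 15 concentrations on HepG2 cells stably harbouring hCAR and CYP2B6-2.2kb reporter constructs, co-treated with PK11195 (0.75 uM final), 24 h at 37 C; luminescent reporter signal quantified.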

Experiment [7] in a line: qHTS assay to identify small molecule antagonists of the estrogen related receptor signaling pathway with the pleiotropic PPARgamma coactivator (PGC) from Tox21 10K library - cell viability counter screen (AID 1224840; active = well fitted cell-killing curve with a large enough effect in the repeat runs, not every such curve was filed as active; also: nearly all actives have a fitted effect of over 40% in size; also: potency is read from the fitted curve at half-maximal effect). Summed up:
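PGC/ERR cells were seeded at 2,000 cells/well and left 6 hours at 37 C/5% CO2 before pin-tool addition of compounds in DMSO. After 17.5 hours at 37 C, CellTiter-Fluor was added and fluorescence read 30 minutes later.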

The nature of experiment [8]: qHTS assay to identify small molecule agonists of the estrogen related receptor signaling pathway with the pleiotropic PPARgamma coactivator (PGC) (AID 1224823). Summed up: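 Steps: plate PGC/ERR cells at 2,000 cells/well; incubate 6 h, 37 C/5% CO2; pin-transfer compounds (DMSO); incubate 18 h, 37 C; add One-Glo; 30 min RT; read luminescence.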
Experiment [9] can be described thus: qHTS assay to identify small molecule antagonists of the estrogen related receptor signaling pathway with the pleiotropic PPARgamma coactivator (PGC) from Tox21 10K library (AID 1224841; call rule not given here; also: actives are mostly falling curves and most rising ones were filed inactive; nearly all actives have a fitted effect of over 50% in size; also: potency is read from the fitted curve at half-maximal effect). In outline: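 PGC/ERR reporter cells were seeded at 2,000 cells/well and held 6 hours at 37 C/5% CO2 before pin-tool addition of compounds in DMSO. After 18 hours at 37 C, One-Glo was added and luminescence read after 30 minutes at room temperature.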

A short description of experiment [10]: qHTS assay to identify small molecule agonists of the estrogen related receptor signaling pathway with the pleiotropic PPARgamma coactivator (PGC) from Tox21 10K library (AID 1224842). Also: nearly all actives have a fitted effect of over 15% in size. Also: potency is read from the fitted curve at half-maximal effect. Summed up:
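Luminescence from One-Glo (30 min, room temperature) measured after PGC/ERR cells had 18 h at 37 C with pinned compound (23 nL in DMSO). Cells had been seeded at 2,000 per well and pre-incubated 6 h.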

Values joined by “and” are separate entries in the source; they are usually repeats but may differ in a detail not shown here. Equal entries are not always repeated. Results filed as inconclusive are left out. A structure can be active in one record and inactive in another. Active and inactive are the calls of the source. Unless noted, calls follow the shape of the dose curve; as a rule, active = well fitted curve in the direction sought with a large enough effect in the repeat runs; inconclusive = weak or mixed curves; inactive = no such curve, though single readings can be large; an effect the other way counts as inactive or inconclusive.

Sequence of Luciferin 4-monooxygenase (Photinus pyralis) (P08659 whole entry, looked up): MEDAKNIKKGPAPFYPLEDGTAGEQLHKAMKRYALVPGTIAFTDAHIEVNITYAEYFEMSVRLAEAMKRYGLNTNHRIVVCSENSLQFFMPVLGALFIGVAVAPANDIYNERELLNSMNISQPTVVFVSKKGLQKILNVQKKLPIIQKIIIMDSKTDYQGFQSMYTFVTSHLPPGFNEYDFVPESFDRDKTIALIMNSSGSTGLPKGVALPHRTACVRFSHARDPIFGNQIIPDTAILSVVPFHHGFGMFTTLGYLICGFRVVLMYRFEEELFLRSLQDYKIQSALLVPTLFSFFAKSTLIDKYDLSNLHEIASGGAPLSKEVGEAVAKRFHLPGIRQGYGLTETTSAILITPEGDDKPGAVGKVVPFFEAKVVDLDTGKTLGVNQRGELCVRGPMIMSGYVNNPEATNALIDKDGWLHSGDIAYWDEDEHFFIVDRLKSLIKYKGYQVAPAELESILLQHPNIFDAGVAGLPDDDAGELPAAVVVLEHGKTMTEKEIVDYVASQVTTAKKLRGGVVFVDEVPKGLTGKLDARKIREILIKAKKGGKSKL
Sequence of Nuclear receptor subfamily 1 group I member 3 (Homo sapiens) (Q14994 whole entry, looked up): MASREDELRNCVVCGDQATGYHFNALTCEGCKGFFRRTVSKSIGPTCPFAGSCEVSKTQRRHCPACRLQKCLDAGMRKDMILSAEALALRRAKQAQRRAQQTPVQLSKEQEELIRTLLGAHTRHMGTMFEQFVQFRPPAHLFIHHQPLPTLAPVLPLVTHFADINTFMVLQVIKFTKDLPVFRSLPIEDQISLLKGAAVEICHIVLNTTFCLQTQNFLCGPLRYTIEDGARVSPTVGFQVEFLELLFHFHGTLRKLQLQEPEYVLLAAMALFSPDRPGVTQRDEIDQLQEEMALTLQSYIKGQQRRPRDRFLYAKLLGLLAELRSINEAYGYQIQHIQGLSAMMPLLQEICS

For the compound `O=C(O)CC(O)C(=O)O` (configuration not stated), the Potency entry in experiment [1], in experiment [2], in experiment [3], in experiment [4], in experiment [5] and in [6] was “inactive” throughout. Moreover, in [7], the Potency entry is “inactive”.
On to `CC(C)C(=O)Nc1ccc([N+](=O)[O-])c(C(F)(F)F)c1`, for which the compound was called inactive in [8]. Further, the Potency result in [2], in experiment [3], in [4], in experiment [5], in experiment [6] and in [7] was “inactive” each time. Besides, in experiment [10], the Potency entry was “inactive”. In addition, in experiment [9], the Potency is 28.1 µM (active) and 30.6 µM (active) and 21.1 µM (active).
In the case of `C=C(C)C(=O)OCC(C)O` (configuration not stated), the Potency result in experiment [1], in experiment [2], in experiment [3], in [4], in experiment [5] and in experiment [6] was “inactive” in each case. In addition, the Potency entry in experiment [7] is “inactive”.
With `Cc1cc(C)nc(NS(=O)(=O)c2ccc(N)cc2)n1`, the Potency entry in experiment [1], in [2], in [3], in [4], in experiment [5] and in experiment [6] was “inactive” throughout. Further, the Potency result in experiment [7] was “inactive”.
For the compound `CCCCCCCCCCCC[N+](C)(C)Cc1ccccc1`, the Potency in experiment [1] is 60 µM (active) and 66.4 µM (active) and 23.7 µM (active); in experiment [3], 47.6 µM (active) and 59.2 µM (active) and 29.8 µM (active); in experiment [4], 47.6 µM (active) and 23.7 µM (active); in experiment [5], 83.6 µM (active) and 29.8 µM (active); in experiment [7], 60 µM (active) and 41.9 µM (active). Besides, the Potency entry in experiment [2] and in experiment [6] was “inactive” throughout.
As for `NS(=O)(=O)c1cc2c(cc1Cl)NCNS2(=O)=O`, the result in [8] was inactive. The Potency result in [1], in [2], in [3], in experiment [4], in experiment [7] and in experiment [9] was “inactive” in each case. Besides, the Potency result in [10] is “inactive”.
In the case of `O=C1NC(=O)C(c2ccccc2)(c2ccccc2)N1`, the Potency entry in [1], in experiment [2], in experiment [3], in experiment [4], in experiment [5] and in experiment [6] was “inactive” throughout. Moreover, the Potency entry in [7] is “inactive”.
As for `COc1cccc(O)c1O`, the Potency in [1] is 63.5 µM (active). The Potency result in experiment [2], in [3], in [4], in experiment [5] and in experiment [6] was “inactive” throughout.
Take `CC(C)NCC(O)c1ccc(O)c(O)c1` (configuration not stated): the compound was called inactive in [8]. The Potency result in experiment [1], in [3], in experiment [4], in experiment [7] and in [9] was “inactive” in each case. Also, the Potency in experiment [10] is 5.4 nM (active) and 8.6 nM (active) and inactive.
Take `CC1(C)S[C@@H]2[C@H](NC(=O)[C@H](N)c3ccccc3)C(=O)N2[C@H]1C(=O)O`: the Potency entry in experiment [1], in experiment [2], in experiment [3], in experiment [4] and in experiment [7] was “inactive” each time.
Take `CN(C)C(=O)Nc1ccc(Cl)c(Cl)c1`: the Potency entry in experiment [1], in experiment [2], in [3], in experiment [4], in experiment [5] and in experiment [7] was “inactive” each time. In addition, the Potency entry in experiment [9] and in experiment [10] was “inactive” in each case.
On to `CC12CCC(CC1)C(C)(C)O2`, for which the Potency result in experiment [1], in experiment [2], in [3], in experiment [4] and in [7] was “inactive” throughout.
`CCCCC(CC)C(=O)O` (configuration not stated): the Potency entry in [1], in experiment [2], in experiment [3], in [4] and in [7] was “inactive” throughout.
In the case of `O=S1(=O)OC(c2ccc(O)cc2)(c2ccc(O)cc2)c2ccccc21`, the Potency in experiment [1] was 27.3 µM (active) and 18.8 µM (active); in [2], 31.7 µM (active) and 17.8 µM (active) and 12.3 µM (active); in experiment [3], 30.6 µM (active) and 27.3 µM (active) and 33.5 µM (active); in experiment [4], 27.3 µM (active) and 13.3 µM (active); in experiment [7], 30.6 µM (active) and 27.3 µM (active) and 21.1 µM (active); in [9], 54.5 µM (active) and 61.1 µM (active) and inactive. Moreover, the Potency result in experiment [5], in experiment [6] and in experiment [10] was “inactive” in each case.
In the case of `Cc1cccc(C)c1`, the Potency entry in experiment [1], in [2], in experiment [3], in [4], in experiment [5] and in [6] was “inactive” each time. For the same compound, the Potency entry in [7], in experiment [9] and in [10] was “inactive” in each case.
As for `O=CC(=O)c1ccccc1`, the Potency result in experiment [1], in experiment [2], in experiment [3], in experiment [4], in experiment [6] and in experiment [7] was “inactive” each time. The Potency result in experiment [9] is “inactive”. The Potency in experiment [5] is 68.7 µM (active).
In the case of `CN(C)C(=S)SC(=S)N(C)C`, the Potency was 1.98 µM (active) and 1.54 µM (active) and 1.68 µM (active) in experiment [1]; 25.8 µM (active) and 11.2 µM (active) and 12.3 µM (active) in experiment [2]; 2.22 µM (active) and 1.72 µM (active) and 3.76 µM (active) in experiment [3]; 1.57 µM (active) and 1.72 µM (active) and 2.37 µM (active) in experiment [4]; 1.25 µM (active) and 1.54 µM (active) and 2.37 µM (active) in experiment [5]; 1.25 µM (active) and 1.37 µM (active) and 1.68 µM (active) in [7]. Further, the Potency in experiment [9] is 1.25 µM (active) and 1.22 µM (active) and 2.37 µM (active). In addition, the Potency entry in [6] and in [10] was “inactive” each time.
On to `O=c1[nH]cnc2c1ncn2[C@H]1CC[C@@H](CO)O1`, for which the Potency entry in experiment [1], in experiment [2], in [3], in [4], in [5] and in experiment [6] was “inactive” in each case. Further, the Potency result in [7], in [9] and in experiment [10] was “inactive” each time.
Consider `CCCCCCCC(=O)OCC(COC(=O)CCCCCCC)OC(=O)CCCCCCC`, for which the Potency result in [1], in experiment [2], in [3], in experiment [4] and in [7] was “inactive” throughout.

The values above are taken from PubChem BioAssay (Tox21).
